# Test results taken from PubChem BioAssay (NCI).
# About 83,000 compounds went through this panel and 20% of them were active in at least one assay; those are over-represented in the sample as a whole.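 Compound tested at a single concentration for 48 hours in 96-well plates; a percent growth value below 10 was scored as active.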 Values without a mark were called inactive. Activity calls are given as the source filed them.
# Test system: HL-60(TB) leukemia
# Assay: NCI-60 one-dose screen, 48 h (100 = growth as untreated, 0 = no growth, -100 = all killed)
# Conditions: 10 µM unless noted
row,SMILES,growth
1,FC(F)(F)c1cn(CCN2CCOCC2)c2ncnc(Cl)c12,-68.6% (active)
2,Cc1cccc(N2CCC(=O)NC2=S)c1,98.6%
3,COc1cc2oc3cc(=O)cc4oc(-c5ccccc5)cc(c2c2c1CCC(c1ccccc1)O2)c43 (configuration not stated),138%
4,NC(=O)c1ccc(N=C(N)N=C(N)N)cc1,98.7%
5,C#C[C@@]1(O)[C@@H](CO)O[C@@H](n2cc(Cl)c3c(N)ncnc32)[C@@H]1O,-56.8% (active)
6,O=C(N/N=C/c1ccc([N+](=O)[O-])o1)c1ccc(O)cc1,19.8%
7,Cn1cnc([N+](=O)[O-])c1N1c2ccncc2Sc2ccncc21,87.5%
8,COc1cccc(-c2cc(C(=O)Nc3ccc(/C=C/c4ccc(OC5CCN(C)CC5)cc4)cc3)ccc2OC)c1,9.98% (active)
9,Cl/C(=N\Nc1ccccc1)c1ccccc1,101%
10,O=C(O)c1cc(C(=O)O)cc([N+](=O)[O-])c1,94.5%
11,COc1cccc(-c2nn(-c3ccccc3)cc2-c2ccnc(NCCCNS(=O)(=O)c3ccc(Cl)cc3)c2)c1,40%
12,CC(=O)OCC1CCCO1 (configuration not stated),84.7%
13,Cc1cccc2nc3ccccc3c(Nc3ccc(NS(C)(=O)=O)cc3)c12,1.14% (active)
14,COC1=CC(=O)c2c(O)c3c(c(O)c2C1=O)CC(C)(O)OC3 (configuration not stated),-57.1% (active)
15,COc1cc(C2CC(c3ccccc3)=NN2C(C)=O)cc(OC)c1OC (configuration not stated),14.2%
16,CN1CCN(Cc2ccc(NC(=O)c3cccc(C#Cc4cnc(N)c5ncccc45)c3F)cc2C(F)(F)F)CC1,12%
17,c1ccc(C2=Nc3ccccc3SC2)cc1,107%
18,CCOC(=O)/C=C1\S/C(=N\Nc2ccc([N+](=O)[O-])cc2[N+](=O)[O-])N(Cc2ccccc2)C1=O,76.3%
19,CCOC(=O)c1cc2c(n1Cc1cc(OC)c(OC)c(OC)c1)-c1nc(N)sc1CCC2,13.2%
20,NCCC(=O)c1ccc(Cl)cc1,95.6%
21,COc1ccc(Cl)cc1NC(=O)C(Br)C(Br)C(=O)O (configuration not stated),1.26% (active)
22,Cc1ccc(S(=O)(=O)OC[C@]23CCC(C)(C)C[C@H]2C2=CC[C@@H]4[C@@]5(C)CCCNC(C)(C)[C@@H]5CC[C@@]4(C)[C@]2(C)CC3)cc1,24.5%
23,N[C@@H]1CCC[C@H]1NCCCCN1C(=O)c2cccc3cccc(c23)C1=O,91.1%
24,c1ccc(-c2cc3cc4ccccc4cn3c2)cc1,94.6%
25,CCCCCCCCCCCCCCCCCCOP(=O)(O)O,102%
26,COc1cc2nccc(Oc3ccc(NC(=O)C4(C(=O)Nc5c(F)cc(F)cc5F)CC4)cc3)c2cc1Oc1ccc(N)cn1,38.3%
27,COc1ccc(OC)c(/C=C2\COc3ccc(O)c(O)c3C2=O)c1,-11% (active)
